Experimental data taken from PubChem BioAssay (NCATS).
Results filed as inconclusive are left out. A number with no mark means an inactive call. Calls follow the shape of the dose curve; as a rule, active = well fitted cell-killing curve with a large enough effect; inconclusive = small, poorly fitted or top-dose-only effect, or effect the other way; inactive = flat fitted curve, though single readings scatter.

Test system: JEG-3
Assay: Primary qHTS to identify gynecologic anti-cancer compounds using libraries of approved drugs and bioactive compounds (AID 1345084); also: nearly all actives have a fitted effect of over 55% in size
Conditions: Gynecologic cancer cell panel viability, ATPlite luminescence, 48 h; series mostly up to 57.5 µM; activity change, negative = cytotoxicity: at the top concentration
Outline: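 Measured: luminescence after ATPlite addition (15 min, RT). Exposure: 48 h, 37 C, 5% CO2.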
% is scaled to controls: 0 for no effect and ±100 for the full control effect.

Row | SMILES | activity change, negative = cytotoxicity
1 | CC(=O)C12OC(C)(C)OC1CC1C3CCC4=CC(=O)C=CC4(C)C3(F)C(O)CC12C (configuration not stated) | 27.9%
2 | COC(=O)C1=CO[C@@H](O[C@@H]2O[C@H](CO[C@@H]3O[C@H](COC(=O)/C=C/c4cc(OC)c(O)c(OC)c4)[C@@H](O)[C@H](O)[C@H]3O)[C@@H](O)[C@H](O)[C@H]2O)[C@@H]2C(CO)=CC[C@H]12 | 4.95% [at 25.3 µM]
3 | CC1=C2C3OC(=O)C(C)C3(O)CCC2(C)CCC1O (configuration not stated) | 16.3%
4 | COc1ccccc1Oc1ccc(N(Cc2cccnc2)S(=O)(=O)CC(F)(F)F)cc1 | 0.627%
5 | O=C(/C=C/c1ccc(O)cc1)N[C@@H](Cc1ccc(O)cc1)C(=O)O | 10.7% [at 38.5 µM]
6 | CC1=C(C)C(=O)OC(C(C)C2CCC3C4C5OC5C5(O)CC(OC6OC(CO)C(OC7OC(C)C(O)C(O)C7O)C(O)C6O)CC(O)C5(C)C4CCC23C)C1 (configuration not stated) | -2.36% [at 25.3 µM]
7 | C=C[C@H]1CN2CC[C@H]1C[C@@H]2C(O)c1ccnc2ccc(OC)cc12 (some centres not stated) | 0.197% [at 38.5 µM]
8 | C=C[C@H]1C(O[C@@H]2O[C@H](CO)[C@@H](O)[C@H](O)[C@H]2O)OC=C2C(=O)N3CCc4c([nH]c5ccccc45)C3CC21 (some centres not stated) | -6.76% [at 25.3 µM]
9 | O=C(O)/C=C/c1ccc(O)c(O[C@@H]2O[C@H](CO)[C@@H](O)[C@H](O)[C@H]2O)c1 | 2.25% [at 38.5 µM]
10 | C=C(C(=O)O)C1CC(O)C2(C)CCCC(=C)C2C1 (configuration not stated) | 2.03%
11 | CC1CCC2(C(=O)O)CCC3(C)C(=CCC4C5(C)CCC(OC(=O)/C=C/c6ccccc6)C(C)(C)C5CCC43C)C2C1C (configuration not stated) | 11% [at 25.3 µM]
12 | C=C[C@H]1[C@H](O[C@@H]2O[C@H](CO)[C@@H](O)[C@H](O)[C@H]2O)OC=C(C(=O)OC)[C@H]1CC(=O)O | 3.98% [at 38.5 µM]
